Laboratory results published in PubChem BioAssay AID1159580 (chemical genetic matrix, 2015).
Several values for one entry are separate records, joined by “and”; a condition that tells them apart may be missing. Equal entries are not always repeated. The campaign covered roughly 5,500 compounds. About 2,000 (36%) were called active. Another 18% or so got no clear call; they are omitted. No stated cut-off is given here; in the data, active means normalized growth mostly below about 0.91 (no sharp cut-off); inconclusive means no clear call, values can overlap the other calls; inactive means mostly above about 0.92. This is one part of the list.

Experiment: chemical genetic growth profiling, strain panel (AID 1159580);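 further: tested at 20 µM; growth read once vehicle control cultures reached saturation at 30 °C; 1 = growth at the plate median or of vehicle wells; lower values mean less growth of the strain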
Settings: S. cerevisiae deletion strains, growth OD

Measured: normalized growth

CN1CCOC(c2ccccc2)c2ccccc2C1 (configuration not stated)
inactive: locus YAL013W, strain DEP1, active compounds read low 1.01 | locus YAL021C, strain ccr4, active compounds read low 0.949 | locus YAL026C, strain drs2, active compounds read low 0.969 | locus YAL030W, strain snc1, active compounds read low 0.976 | locus YBL061C, strain skt5, active compounds read low 0.979 | locus YBR009C, strain hhf1, active compounds read low 0.984 | locus YBR021W, strain FUR4, active compounds read low 1.07 | locus YBR023C, strain chs3, active compounds read low 0.974 | locus YBR171W, strain sec66, active compounds read low 0.976 | locus YBR229C, strain ROT2, active compounds read low 1 | locus YBR231C, strain swc5, active compounds read low 0.977 | locus YBR279W, strain paf1, active compounds read low 0.975 | locus YCL011C, strain gbp2, active compounds read low 0.966 | locus YCL016C, strain dcc1, active compounds read low 1 | locus YCL029C, strain bik1, active compounds read low 1.04 | locus YCL061C, strain MRC1, active compounds read low 0.979 | locus YCL069W, strain vba3, active compounds read low 0.984 | locus YCR088W, strain abp1, active compounds read low 0.973 | locus YDL005C, strain med2, active compounds read low 0.979 | locus YDL035C, strain GPR1, active compounds read low 1 | locus YDL040C, strain nat1, active compounds read low 0.967 | locus YDL074C, strain BRE1, active compounds read low 1.05 | locus YDL101C, strain DUN1, active compounds read low 1.02 | locus YDL134C, strain PPH21, active compounds read low 1 | locus YDL185W, strain tfp1, active compounds read low 1.02 | locus YDL192W, strain arf1, active compounds read low 1.02 | locus YDR001C, strain nth1, active compounds read low 0.974 | locus YDR069C, strain doa4, active compounds read low 0.91 | locus YDR101C, strain arx1, active compounds read low 1.01 | locus YDR137W, strain rgp1, active compounds read low 0.988 | locus YDR150W, strain NUM1, active compounds read low 0.992 | locus YDR159W, strain sac3, active compounds read low 0.916 | locus YDR162C, strain NBP2, active compounds read low 1.01 | locus YDR195W, strain ref2 0.941 | locus YDR297W, strain sur2, active compounds read low 0.985 | locus YDR318W, strain mcm21, active compounds read low 1.03 | locus YDR334W, strain swr1, active compounds read low 0.917 | locus YDR335W, strain msn5, active compounds read low 0.995 | locus YDR388W, active compounds read low 1.02 | locus YDR392W, strain spt3, active compounds read low 0.987 | locus YDR502C, strain sam2, active compounds read low 1.01 | locus YEL003W, strain gim4, active compounds read low 0.989 | locus YEL037C, strain rad23, active compounds read low 0.985 | locus YEL061C, strain CIN8 (second series), active compounds read low 0.971 | locus YEL061C, strain CIN8, active compounds read low 1 | locus YER015W, strain faa2, active compounds read low 0.992 | locus YER016W, strain bim1, active compounds read low 0.975 | locus YER110C, active compounds read low 1.02 | locus YER111C, strain swi4, active compounds read low 0.971 | locus YER155C, strain BEM2 (second series), active compounds read low 1.01 | locus YER155C, strain BEM2, active compounds read low 1.01 | locus YER167W, strain BCK2, active compounds read low 1.01 | locus YFR010W, strain ubp6, active compounds read low 0.966 | locus YGL078C, strain dbp3, active compounds read low 1.02 | locus YGL086W, strain mad1, active compounds read low 0.998 | locus YGL167C, strain pmr1, active compounds read low 0.981 | locus YGL173C, strain kem1, active compounds read low 0.958 | locus YGL227W, strain vid30, active compounds read low 0.951 | locus YGL240W, strain doc1, active compounds read low 0.977 | locus YGL248W, strain PDE1, active compounds read low 1.01 | locus YGL253W, strain hxk2, active compounds read low 0.963 | locus YGR078C, strain PAC10, active compounds read low 1.02 | locus YGR135W, strain pre9, active compounds read low 1.02 | locus YGR229C, strain SMI1, active compounds read low 0.987 | locus YGR252W, strain gcn5, active compounds read low 0.997 | locus YHR013C, strain ard1, active compounds read low 0.992 | locus YHR027C, strain rpn1, active compounds read low 0.98 | locus YHR030C, strain SLT2, active compounds read low 1 and 0.998 | locus YHR079C, strain IRE1 (second series), active compounds read low 1.02 | locus YHR079C, strain IRE1, active compounds read low 0.985 | locus YHR094C, strain hxt1, active compounds read low 1.01 | locus YHR129C, strain ARP1, active compounds read low 1.01 | locus YHR142W, strain chs7, active compounds read low 0.963 | locus YHR200W, strain rpn10, active compounds read low 1.02 | locus YIL066C, strain RNR3, active compounds read low 1.01 | locus YIL073C, strain SPO22, active compounds read low 1.06 | locus YIL125W, strain kgd1, active compounds read low 1.01 | locus YIR030C, strain dcg1, active compounds read low 1.02 | locus YJL092W, strain hpr5, active compounds read low 0.986 | locus YJL095W, strain BCK1 (second series), active compounds read low 0.975 | locus YJL095W, strain BCK1, active compounds read low 1.02 and 0.995 | locus YJL115W, strain asf1, active compounds read low 0.949 | locus YJL129C, strain trk1, active compounds read low 0.968 | locus YJL134W, strain LCB3, active compounds read low 1 | locus YJL154C, strain vps35, active compounds read low 0.95 | locus YJL164C, strain tpk1, active compounds read low 0.984 | locus YJL166W, strain qcr8, active compounds read low 0.968 | locus YJL168C, strain set2, active compounds read low 1.02 | locus YJL187C, strain SWE1 (second series), active compounds read low 1.02 | locus YJL187C, strain SWE1, active compounds read low 0.985 | locus YJR043C, strain POL32, active compounds read low 1.03 | locus YJR066W, strain TOR1, active compounds read low 0.945
